The sample as a whole holds a higher share of hits than the screen did.
CXXC DNA block = qHTS Fluorescence Polarization Assay for Inhibitors of MLL CXXC domain - DNA interaction; MLL-CXXC / FITC-HOXA9 DNA fluorescence polarization; AID 2662, 2010; 290,000 compounds, 0.037% hits; Potency, µM (doses to about 115 µM), without a hit: top-dose activity change, negative = inhibition, usual class: inhibitors; active means well fitted inhibition curve with a large enough effect in the polarisation, with a control signal flat, not every such curve was filed as active; inconclusive means small, poorly fitted or top-dose-only effect, or effect the other way, or a change in a side signal; inactive means no such curve, though single readings can be large or run the other way; the % refers to the polarisation; further: potency means the concentration at half of the fitted maximal effect
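Fluorescence polarization: 7 uM MLL-CXXC (stock) preincubated 5 min with compounds, then 50 nM fluorescein-HOX-A9 DNA (stock) added; 30 min ambient. Buffer 50 mM Tris-HCl pH 7.5, 50 mM NaCl, 1 mM DTT, 0.05% BSA.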
Menin MLL FP FL = qHTS Assay for Inhibitors Targeting the Menin-MLL Interaction in MLL Related Leukemias: Competition With Fluorescein Labeled MLL-derived Peptide | Fluorescence polarization, fluorescein-MLL peptide displacement from menin | 290,000 tested, under 10 active | FP activity change, % at 61.4 µM; active means well fitted curve in the direction sought with a large enough effect in the polarisation, not every such curve was filed as active; inconclusive means small, poorly fitted or top-dose-only effect, or effect the other way, or a change in a side signal; inactive means no such curve, though single readings can be large or run the other way; the % refers to the polarisation; further: % of control where 0% means no effect
Menin MLL FP TR = qHTS Assay for Inhibitors Targeting the Menin-MLL Interaction in MLL Related Leukemias: Competition With Texas Red Labeled MLL-derived Mutant Peptide; O00255; AID 1768, 2009; 270,000 compounds, 0.23% hits; Menin + Texas Red MLL mutant peptide, fluorescence polarization; Potency, µM (doses to about 61.6 µM), without a hit: top-dose FP activity change, negative = inhibition, actives largely listed as inhibitors; active means well fitted inhibition curve with a large enough effect in the polarisation, with a control signal flat, not every such curve was filed as active; inconclusive means small, poorly fitted or top-dose-only effect, or effect the other way, or a change in a side signal; inactive means no such curve, though single readings can be large or run the other way; the % refers to the polarisation; further: potency means the concentration at half of the fitted maximal effect; % of control where 0% means no effect
Target sequence (O00255 whole entry, looked up): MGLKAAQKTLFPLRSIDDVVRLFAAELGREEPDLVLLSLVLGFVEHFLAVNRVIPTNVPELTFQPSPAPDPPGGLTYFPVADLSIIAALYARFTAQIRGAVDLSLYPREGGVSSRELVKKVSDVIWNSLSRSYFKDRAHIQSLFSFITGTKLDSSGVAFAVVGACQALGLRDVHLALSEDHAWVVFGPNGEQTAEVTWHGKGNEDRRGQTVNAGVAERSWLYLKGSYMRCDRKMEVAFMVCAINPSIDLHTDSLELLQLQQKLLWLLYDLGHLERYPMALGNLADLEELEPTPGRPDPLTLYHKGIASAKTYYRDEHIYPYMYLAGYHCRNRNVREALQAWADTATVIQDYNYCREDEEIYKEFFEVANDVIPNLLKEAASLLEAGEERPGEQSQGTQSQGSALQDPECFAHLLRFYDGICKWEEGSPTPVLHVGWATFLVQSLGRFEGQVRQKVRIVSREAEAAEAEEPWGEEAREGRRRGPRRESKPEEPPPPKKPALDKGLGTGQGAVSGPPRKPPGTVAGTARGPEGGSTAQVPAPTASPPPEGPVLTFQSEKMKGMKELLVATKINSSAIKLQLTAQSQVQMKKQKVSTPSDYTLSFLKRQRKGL
ClpP mod = qHTS Assay for Activators of ClpP. 340,000 compounds, 1.9% hits. AID 651965, 2013. purified B. subtilis ClpP, FRET peptide cleavage, 20 min. ATP-dependent Clp protease proteolytic subunit (Bacillus subtilis (strain 168)), P80244. Potency, µM (doses to about 57.5 µM), for inactives: at the top dose activity change, negative = active; active means well fitted falling curve with a large enough effect; inconclusive means small, poorly fitted or top-dose-only effect; inactive means no such curve, though single readings can be large or run the other way; further: potency means the concentration at half of the fitted maximal effect; the source files actives as falling curves though it sought activators and does not explain the sign; nearly all actives have a fitted effect of over 65% in size
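FRET quenching reversal measured ClpP activation: 10 microg/mL B. subtilis ClpP at pH 8 with the FRET-FV decapeptide, read at 430 nm after 320 nm excitation. The 20-min minus 0-min signal was scaled between DMSO/no-enzyme wells and ADEP (5.8 microM final).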
p53 reactivation = qHTS assay for re-activators of p53 using a Luc reporter; H1299 p53-A138V BP100-luciferase reporter, luminescence, 24 h; Potency, µM (titrated, usually from 92.2 µM), inactives show top-dose activity change, positive = activation, usual class: activators; 320,000 compounds, 0.063% hits; AID 504706, 2011; further: potency means the concentration at half of the fitted maximal effect; % of control where 0% means no effect; nearly all actives have a fitted effect of over 45% in size
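H1299 (p53-null), stable ts p53-A138V + BP100-Luc; 1000 cells/well, Opti-MEM/10% FBS; cpd 4 pt, 1:5; 24 h, 37 deg C, 5% CO2; detection reagent 10 min RT; luminescence.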
ClpP inh valid = qHTS Assay for Activators of ClpP: Hit Validation of Inhibitors | shares compounds with ClpP mod | purified B. subtilis ClpP, FRET-FV substrate cleavage, 20 min | Potency, µM (highest dose often 57.5 µM), without a hit: at the top dose activity change, negative = inhibition, most hits filed as inhibitors | 470 compounds, 40% hits | AID 743245, 2014; further: potency means the concentration at half of the fitted maximal effect; on the % scale 0 is the no-effect control and ±100 the full control effect; nearly all actives have a fitted effect of over 70% in size
* hit, by the source's call; ? = inconclusive; · = no result shown. Unless noted, the call rests on the fitted dose curve; in most records, active means well fitted curve in the direction sought with a large enough effect; inconclusive means small, poorly fitted or top-dose-only effect, or another doubt; inactive means no such curve, though single readings can be large; an effect the other way counts as inactive or inconclusive.

SMILES | CXXC DNA block | Menin MLL FP FL | Menin MLL FP TR | ClpP mod | p53 reactivation | ClpP inh valid
COc1ccc(S(=O)(=O)N2CCC(CN3C(=O)c4cccc5cccc(c45)C3=O)CC2)cc1 | ? | 2.4 | 2.0% | 10µM* | -9.6% | 24.3µM*
Cc1c2c(c(O)c3c(O)cccc13)C(=O)O[C@H]2C1C(N(C)C)C(O)=C(C(N)=O)C(=O)[C@H]1O (stereo not given in full) | · | -0.5 | ? | · | · | ·
CC(C)(C)c1ccc(OCC(=O)NCC2(N3CCOCC3)CCCCC2)cc1 | · | · | · | 0.8% | · | ·
COc1ccc(NC2=CC(c3ccc(F)cc3)N(c3ccc(OC)cc3)C2=O)cc1 (stereo not given) | -6.9% | 4.4 | -2.5% | 93.9% | 0.0% | ?
CCOC(=O)c1ccccc1NC(=O)c1sc2ncn(Cc3cccc(F)c3)c(=O)c2c1C | · | · | · | -3.4% | · | ·
CCN1CCN(C2=C(Cl)C(=O)N(Cc3ccccc3)C2=O)CC1 | 1.8% | 3.0 | -4.5% | -0.2% | 19.9% | ·
Cc1cccc(C(=O)N2CCN(c3ncnc4c3cnn4-c3ccccc3)CC2)c1 | -10.1% | 4.6 | -14.0% | 116.3% | -6.0% | -5.1%
Cc1ccn2c(Nc3ccc4c(c3)OCO4)c(-c3ccc(Cl)cc3)nc2c1 | · | · | · | 3.98µM* | · | -21.9%
Nc1cc([N+](=O)[O-])cc(N)c1N | · | · | · | 0.7% | · | ·
CC1(C)C=C(c2ccc(C=O)s2)CC(C)(C)N1 | 11.1% | 5.7 | 9.7% | -4.2% | 1.6% | ·
COc1cc2c(cc1NC(=O)C(C)N1CCN(S(=O)(=O)c3ccc(C)c(C)c3)CC1)oc1ccccc12 (stereo not given) | 25.9% | -0.2 | -2.9% | 3.16µM* | 1.6% | ?
CCOc1ccccc1N1CC(C(=O)Nc2ccc3c(c2)OCCO3)CC1=O (stereo not given) | 0.3% | -0.5 | -0.8% | 7.94µM* | -0.9% | -0.1%
O=C(NCCCn1ccnc1)c1ccc(-c2ccccc2)cc1 | -2.3% | -1.5 | -8.3% | -1.3% | 4.5% | ·
CCOc1c(Cl)cc(Cl)cc1CNCCSc1nnnn1C | · | · | · | -2.5% | · | ·
COc1ccc(-c2cc(C(=O)Nc3c(Cl)cc(Cl)cc3Cl)c3ccccc3n2)cc1OC | 11.1% | 2.2 | 0.5% | 230.3% | -0.6% | 21.7µM*
N#Cc1nc(-c2ccc(F)cc2)oc1NCc1ccco1 | 7.4% | 1.2 | · | 4.2% | 2.5% | ·
NC(=S)Nc1cc2ccccc2c2ccccc12 | 11.5% | 3.2 | 32.1% | 34.4% | -1.5% | 18.8%
CCOC(=O)COc1cc([N+](=O)[O-])cc2cccnc12 | -3.2% | 5.1 | 20.9% | · | -3.6% | ·
CCN1CCN(c2cc3c(cc2F)c(=O)c(S(=O)(=O)c2cc(C)cc(C)c2)cn3CC)CC1 | · | · | · | 4.3% | · | ·
CCCCCCCCCCCCC/C=C/[C@@H](O)[C@H](CO)NC(=O)CCCCC | · | -8.7 | -6.9% | · | · | ·
COc1ccc(C(=O)Nc2ccc(N3CCOCC3)cc2)cc1S(=O)(=O)NC1CCCC1 | 1.8% | -0.3 | 3.2% | 8.91µM* | -0.3% | -0.5%
COc1cc(OC)c(CNC2CCCCCC2)cc1Br | 1.9% | -0.2 | -8.0% | 2.82µM* | -1.5% | -0.1%
O=C(O)c1ccc(NC(=O)c2cccc(C(=O)Nc3ccc(C(=O)O)cc3)n2)cc1 | 3.9% | 9.4 | -28.8% | 0.6% | 3.6% | ·
O=C(Nc1ccc2ccccc2c1)C(c1ccccc1F)n1c(=O)c(-c2cc3ccccc3[nH]2)nc2ccccc21 (stereo not given) | · | · | · | 53.7% | · | 6.0%
CN(C)c1c(Cl)cc(/C=C/c2ccnc3ccccc23)cc1Br | · | · | · | -0.6% | · | ·

High-throughput results from PubChem.
